# Screens as filed in PubChem.
# TDP1 cell CPT: growth inhibition of DT40 Tdp1-/-;hTDP1 cells with camptothecin (screen for TDP1 inhibitors); chicken DT40 Tdp1-/-;hTDP1 cells + 20 nM CPT, ATP luminescence, 48 h; AID 686979; 12% of 420,000 active; Potency, µM (doses to about 46.2 µM), inactives show top-dose activity change, negative = growth inhibition, usual class: inhibitors; also: % is scaled to controls: 0 for no effect and ±100 for the full control effect; nearly all actives have a fitted effect of over 55% in size
#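 Chicken DT40 Tdp1-/- cells stably complemented with human TDP1 were seeded at 400 cells/well in medium containing 20 nM camptothecin, exposed to pin-transferred compounds, and grown at 37 °C for at least 48 hr. Viability was read as ATP luminescence.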
# HT1080 IDH1KD tx: HT-1080 IDH1 knockdown cell toxicity (counter line). Potency, µM (doses to about 46.1 µM), for the others: at the top dose activity, negative = toxicity, actives largely listed as cytotoxic. 2% of 360,000 active. HT-1080 IDH1 knockdown viability, ATP luminescence, 48 h;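 also: 0% = DMSO wells and -100% = cell-free medium wells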
#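 Luminescent ATP read-out (CellTiter-Glo, 10 min at room temperature) after 48 h compound exposure at 37 °C gave viability of IDH1-knockdown HT-1080 cells. Activity was normalised to DMSO and cell-free wells, then fitted as concentration-response curves.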
# HepG2 tox: kills HepG2 cells in TGF-b inhibitor counter-screen; HepG2 CAGA-GFP viability, ATP luminescence, 18 h; Potency, µM (highest dose often 46.1 µM), without a hit: at the highest dose activity change, negative = cytotoxicity, most hits filed as cytotoxic; AID 588856; 0.76% of 410,000 active
#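 HepG2 CAGA-GFP cells (1000/well, DMEM with 1% FBS) received compound, then TGF-beta at 500 pg/mL final, and were incubated 18 hours at 37 degrees C. Viability was read by CellTiter-Glo luminescence. Media-only wells were set as complete cell-killing and DMSO as no toxicity.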
# TDP1 cell noCPT: qHTS for Inhibitors of human tyrosyl-DNA phosphodiesterase 1 (TDP1): qHTS in cells in absence of CPT. Potency, µM (top dose mostly 46.2 µM), for the others: at the top dose activity change, negative = growth inhibition, actives largely listed as inhibitors. AID 686978, 2013. 15% of 420,000 active. DT40 Tdp1-/- hTDP1 cells, no CPT, ATP luminescence, 48 h; also: % is scaled to controls: 0 for no effect and ±100 for the full control effect; nearly all actives have a fitted effect of over 55% in size
#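 DT40 Tdp1-/-;hTDP1 cells, no CPT (DMSO vehicle only), 400 cells/well; compounds pin-transferred; ≥48 hr, 37 °C; CellTiter-Glo 30 min RT dark, luminescence read.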
# HT1080-NT tox: kills 2HG-producing HT-1080-NT fibrosarcoma cells; Potency, µM (series often up to 46.1 µM), without a hit: at the top dose activity, negative = less viability, actives largely listed as cytotoxic; HT-1080-NT fibrosarcoma viability, CellTiter-Glo ATP luminescence, 48 h; 1.6% of 360,000 active;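 also: NT is the 2HG producing partner of a matched IDH1 knockdown line; 0% = DMSO-treated cells and -100% = media-only wells without cells; nearly all actives have a fitted effect of over 55% in size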
#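 HT-1080-NT; 750 cells/well; 5% FBS RPMI; 48 h compound, 37 degrees C; CellTiter-Glo luminescence; curve fitting and curve-class assignment.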
# TGFb inhibitor: TGF-b pathway inhibition | 1.2% of 410,000 active | Potency, µM (top dose mostly 46.1 µM), for the others: at the top dose activity, negative = inhibition, usual class: inhibitors | AID 588855 | HepG2 CAGA-GFP TGF-b/SMAD3 reporter, GFP fluorescence, 18 h; TGF-beta stimulated, 500 pg/mL final; also: % is scaled to controls: 0 for no effect and ±100 for the full control effect; nearly all actives have a fitted effect of over 65% in size
#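 Inhibition of TGF-beta-driven CAGA-GFP reporter expression in HEPG2 cells is measured by cellular GFP fluorescence after 18 h stimulation with 500 pg/mL recombinant TGF-beta in 1% FBS medium at 37 degrees C.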
# Numbers without * were called inactive; ? = inconclusive; nt = no result shown; ! = a repeat was not active. Rows were chosen to be rich in hits. Some 17% of all compounds tested hit in one or more screens of this group. Calls follow the shape of the dose curve; as a rule, active = well fitted curve in the direction sought with a large enough effect; inconclusive = small, poorly fitted or top-dose-only effect, or another doubt; inactive = no such curve, though single readings can be large; an effect the other way counts as inactive or inconclusive. Potency is read from the fitted curve at half-maximal effect.
SMILES,TDP1 cell CPT,HT1080 IDH1KD tx,HepG2 tox,TDP1 cell noCPT,HT1080-NT tox,TGFb inhibitor
Cc1nn(-c2ccccc2)c(Cl)c1/C=N/NC(N)=O,2%,11%,-29%,-12%,9%,17%
O=C(NCc1ccco1)C1CC(c2ccc(C(F)(F)F)cc2)=NO1 (stereo not drawn),13µM*,?,6%,12µM*,?,0%
O=C(NNC(=O)c1ccc(Br)o1)c1csc(N2CCOCC2)n1,9%,10%,-1%,-23%,16%,-10%
CCC(CC)C(=O)N(C)c1c(C)nc2c(OCC(=O)C(C)(C)C)cccn12,-20%,11%,-18%,?,?,13%
CCOC(=O)c1c(NC(=O)C(C)Sc2cn(CCNC(=O)c3ccc(OC)c(OC)c3)c3ccccc23)sc2c1CCC2 (stereo not drawn),21µM*,nt,-21%,?,nt,8%
Cc1ccc(CNC(=O)C(=O)NCC(c2ccco2)S(=O)(=O)c2ccccc2)cc1 (stereo not drawn),-5%,nt,-32%,-4%,nt,0%
N=c1n(CCO)c2ccccc2n1CCOc1ccc(F)cc1,21µM*,nt,5%,-82%,nt,21%
CCC(C)c1ccc(NC(=S)NC2CCN(Cc3ccccc3)CC2)cc1 (stereo not drawn),8.2µM*,?,14µM*,7.3µM*,18µM*,10µM*
COc1cc(Cl)c(C)cc1NC(=O)CCc1c(C)nc2cc(-c3cccc(F)c3)nn2c1C,2%,nt,-6%,6%,nt,-6%
COc1ccc(C2CC(c3ccccc3OC(=O)/C=C/c3ccccc3)=NN2C(C)=O)cc1 (stereo not drawn),-26%,-15%,-15%,?,1%,-8%
CCCN1C(=O)c2cc(C(=O)Nc3ccccc3OC)ccc2C1Nc1ccccc1OC (stereo not drawn),?,-12%,-4%,?,-5%,-1%
COc1cccc(CNS(=O)(=O)c2c(C(=O)N3CCC(C)CC3)c(C)n(C)c2C)c1,-6%,nt,-1%,-4%,nt,-1%
O=C(CSc1nc2ccccc2s1)Nc1cc(S(=O)(=O)N2CCOCC2)ccc1O,-29%,2%,13%,-26%,2%,8%
COC(=O)Nc1snnc1C,0%,16%,7%,-19%,10%,12%
O=C(CN1CCN(Cc2ccc(Cl)cc2)CC1)N/N=C/C=C/c1ccccc1[N+](=O)[O-],?,-3%,-5%,18µM*,0%,?
CCOC(=O)CNc1nc(Cl)nc(N2CCCCC2)n1,3%,4%,25%,-4%,5%,3%
O=C(NC(Cc1ccccc1)C(=O)O)C1CCN(S(=O)(=O)c2ccccc2C(F)(F)F)CC1 (stereo not drawn),-9%,0%,-3%,5%,14%,10%
COc1ccc2cc(CCNS(=O)(=O)c3ccc(NC(C)=O)cc3)c(=O)[nH]c2c1,-1%,11%,8%,-16%,3%,-1%
O=C(NCc1ccccc1)C1=C[C@@H](c2ccc(C(F)(F)F)cc2)C[C@@H](OCCCCO)O1,?,-6%,-18%,26µM*,-7%,?
CCOC(=O)c1sc(NC(=O)c2c(C)nn(Cc3ccccc3)c2C)cc1C,16µM*,?,-36%,?,?,?
Cn1c(SCC(=O)c2ccc(-c3ccccc3)cc2)nnc1-c1ccco1,-24%,18%,7%,26µM*,7%,4%
COc1ccc(C=C2C(=O)c3ccccc3C2=O)cc1O,0%,-1%,-25%,0%,3%,13%
Cc1cc(C)nc(N/N=C/c2ccc(Cl)cc2)n1,-15%,12%,-12%,-1%,16%,2%
Cc1ccccc1Oc1ccc2c(c1)[C@@H]1C[C@H](N(C)C(=S)Nc3ccc(F)cc3)[C@H]([C@H](C)O)C(=O)N1CC2,21µM*,?,-53%,?,?,?
